# Measurements taken from the supplement of paper PMC8728848.
# About 410 targets per protein were measured; listed, in parts, are those with the strongest signals and a random draw of the rest.
# B1: a L Fucosidase (Thermotoga maritima) (protein)
# chain: MASMKPRYKPDWESLREHTVPKWFDKAKFGIFIHWGIYSVPGWATPTGELGKVPMDAWFFQNPYAEWYENSLRIKESPTWEYHVKTYGENFEYEKFADLFTAEKWDPQEWADLFKKAGAKYVIPTTKHHDGFCLWGTKYTDFNSVKRGPKRDLVGDLAKAVREAGLRFGVYYSGGLDWRFTTEPIRYPEDLSYIRPNTYEYADYAYKQVMELVDLYLPDVLWNNMGWPEKGKEDLKYLFAYYYNKHPEGSVNDRWGVPHWDFKTAEYHVNYPGDLPGYKWEFTRGIGLSFGYNRNEGPEHMLSVEQLVYTLVDVVSKGGNLLLNVGPKGDGTIPDLQKERLLGLGEWLRKYGDAIYGTSVWERCCAKTEDGTEIRFTRKCNRIFVIFLGIPTGEKIVIEDLNLSAGTVRHFLTGERLSFKNVGKNLEITVPKKLLETDSITLVLEAVEE
# How the values were obtained:
# Assay in all cases: glycan array binding signal (z-score within array); higher = stronger binding
# Settings in all cases: glycan notation: IUPAC condensed, linker removed; mutation: D224N
# [1] = target: Fuc(a1-2)Gal(b1-3)GlcNAc(b1-2)Man(a1-3)[Fuc(a1-2)Gal(b1-3)GlcNAc(b1-2)Man(a1-6)]Man(b1-4)GlcNAc(b1-4)GlcNAc
# Outline: (§1)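 Glycan array data came from 3228 arrays in the Consortium for Functional Glycomics database, and only arrays with an available protein sequence were kept. Glycan names were put into IUPAC-condensed notation, and columns mapping to the same glycan were averaged. The binding signal is a within-array Z-score, averaged across arrays of one protein sequence run at different concentrations or buffers and across linkers. A negative Z-score can be read as non-binding.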
# [2] = target: Fuc(a1-2)Gal(b1-3)GlcNAc(b1-3)[Neu5Ac(a2-6)Gal(b1-4)GlcNAc(b1-6)]Gal(b1-4)Glc
# Outline: as §1
# [3] = target: Fuc(a1-2)Gal(b1-3)GlcNAc6S
# Outline: as §1
# [4] = target: Fuc(a1-2)Gal(b1-4)GlcNAc(b1-3)GalNAc
# Outline: as §1
# [5] = target: Fuc(a1-2)Gal(b1-4)GlcNAc(b1-3)[Fuc(a1-2)Gal(b1-4)GlcNAc(b1-6)]GalNAc
# Outline: as §1
# [6] = target: Fuc(a1-2)[Gal(a1-3)]Gal(b1-3)GalNAc
# Outline: as §1
# [7] = target: Fuc(a1-2)[GalNAc(a1-3)]Gal(b1-3)GlcNAc
# Outline: as §1
# [8] = target: Fuc(a1-2)[GalNAc(a1-3)]Gal(b1-4)GlcNAc(b1-3)Gal(b1-4)GlcNAc(b1-3)Gal(b1-4)GlcNAc
# Outline: as §1
# [9] = target: Fuc(a1-3)[Gal(b1-4)]Glc6S
# Outline: as §1
# [10] = target: Fuc(a1-3)[Gal(b1-4)]GlcNAc(b1-2)Man(a1-3)[Fuc(a1-3)[Gal(b1-4)]GlcNAc(b1-2)Man(a1-6)]Man(b1-4)GlcNAc(b1-4)[Fuc(a1-6)]GlcNAc
# Outline: as §1
# [11] = target: Fuc(a1-3)[Gal(b1-4)]GlcNAc(b1-3)Gal(b1-4)[Fuc(a1-3)]GlcNAc(b1-3)Gal(b1-4)[Fuc(a1-3)]GlcNAc
# Outline: as §1
# [12] = target: Fuc(a1-3)[Gal(b1-4)]GlcNAc(b1-6)GalNAc
# Outline: as §1
# Gal(a1-2)Gal = target: Gal(a1-2)Gal
# Outline: as §1
# Gal(a1-3)GalNAc = target: Gal(a1-3)GalNAc
# Outline: as §1
# Gal(b1-3)GlcNAc(b1-2)Man = target: Gal(b1-3)GlcNAc(b1-2)Man
# Outline: as §1
# [13] = target: Gal(b1-3)GlcNAc(b1-3)Gal(b1-4)GlcNAc(b1-6)[Gal(b1-3)GlcNAc(b1-3)]Gal(b1-4)Glc
# Outline: as §1
# [14] = target: Gal(b1-4)GlcNAc(b1-3)Gal(b1-4)GlcNAc(b1-2)[Gal(b1-4)GlcNAc(b1-3)Gal(b1-4)GlcNAc(b1-6)]Man(a1-6)[Gal(b1-4)GlcNAc(b1-3)Gal(b1-4)GlcNAc(b1-2)Man(a1-3)]Man(b1-4)GlcNAc(b1-4)GlcNAc
# Outline: as §1
# [15] = target: Gal(b1-4)GlcNAc(b1-3)Gal(b1-4)GlcNAc(b1-3)Gal(b1-4)GlcNAc(b1-3)Gal(b1-4)GlcNAc(b1-2)Man(a1-3)[Gal(b1-4)GlcNAc(b1-3)Gal(b1-4)GlcNAc(b1-3)Gal(b1-4)GlcNAc(b1-3)Gal(b1-4)GlcNAc(b1-2)Man(a1-6)]Man(b1-4)GlcNAc(b1-4)[Fuc(a1-6)]GlcNAc
# Outline: as §1
# [16] = target: Gal(b1-4)GlcNAc(b1-3)Gal(b1-4)GlcNAc(b1-3)Gal(b1-4)GlcNAc(b1-3)Gal(b1-4)GlcNAc(b1-3)Gal(b1-4)GlcNAc(b1-2)Man(a1-3)[Gal(b1-4)GlcNAc(b1-3)Gal(b1-4)GlcNAc(b1-3)Gal(b1-4)GlcNAc(b1-3)Gal(b1-4)GlcNAc(b1-3)Gal(b1-4)GlcNAc(b1-2)Man(a1-6)]Man(b1-4)GlcNAc(b1-4)GlcNAc
# Outline: as §1
# [17] = target: Gal3S(b1-4)[Fuc(a1-3)]Glc6S
# Outline: as §1
# Gal3S6S(b1-4)GlcNAc = target: Gal3S6S(b1-4)GlcNAc
# Outline: as §1
# Gal6S(b1-4)Glc6S = target: Gal6S(b1-4)Glc6S
# Outline: as §1
# [18] = target: Glc(a1-4)Glc(a1-4)Glc(a1-4)Glc
# Outline: as §1
# [19] = target: GlcNAc(a1-4)Gal(b1-4)GlcNAc
# Outline: as §1
# [20] = target: GlcNAc(a1-4)Gal(b1-4)GlcNAc(b1-3)Gal(b1-4)GlcNAc(b1-3)Gal(b1-4)GlcNAc
# Outline: as §1
binder,measurement,setting,value
B1,glycan array binding signal (z-score),[1],0.227
same,glycan array binding signal (z-score),[2],-0.742
same,glycan array binding signal (z-score),[3],-0.396
same,glycan array binding signal (z-score),[4],0.144
same,glycan array binding signal (z-score),[5],0.657
same,glycan array binding signal (z-score),[6],-0.35
same,glycan array binding signal (z-score),[7],2.8
same,glycan array binding signal (z-score),[8],0.201
same,glycan array binding signal (z-score),[9],2.33
same,glycan array binding signal (z-score),[10],1.05
same,glycan array binding signal (z-score),[11],0.062
same,glycan array binding signal (z-score),[12],-0.2
same,glycan array binding signal (z-score),Gal(a1-2)Gal,-0.446
same,glycan array binding signal (z-score),Gal(a1-3)GalNAc,-0.41
same,glycan array binding signal (z-score),Gal(b1-3)GlcNAc(b1-2)Man,0.366
same,glycan array binding signal (z-score),[13],-0.509
same,glycan array binding signal (z-score),[14],1.93
same,glycan array binding signal (z-score),[15],0.731
same,glycan array binding signal (z-score),[16],0.594
same,glycan array binding signal (z-score),[17],0.443
same,glycan array binding signal (z-score),Gal3S6S(b1-4)GlcNAc,1.33
same,glycan array binding signal (z-score),Gal6S(b1-4)Glc6S,-0.426
same,glycan array binding signal (z-score),[18],2.84
same,glycan array binding signal (z-score),[19],-0.293
same,glycan array binding signal (z-score),[20],0.079
